# Measurements taken from PubChem BioAssay.
# Calls of active or inactive are those of the source. Cut-off read from the data, not from the text of the source, unless noted: active = inhibition above about 80%; inactive = the rest.
# Assays:
# [1] = LFS_MB_P medulloblastoma growth inhibition, cell-based, chromothripsis tumors, cisplatin or BGB combos (AID 1671449); conditions: LFS_MB_P medulloblastoma cells;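 note: cells exposed for 96 hours; 0% = vehicle DMSO and 100% = killing by high DMSO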
# [2] = HDN33 neuroblastoma growth inhibition, cell-based, chromothripsis tumors, cisplatin or BGB combos (AID 1671450); conditions: HDN33 neuroblastoma cells, stronger effect = higher value;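 note: cells exposed to compound for four days; 0% = vehicle DMSO and 100% = cell killing by high DMSO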
# [3] = ICB984 medulloblastoma cell growth inhibition, synergistic combos for chromothripsis tumors, cisplatin or BGB combos (AID 1671451; call rule not given here;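 note: cells exposed for 96 hours before readout; 0% = vehicle DMSO and 100% = killing by high DMSO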); conditions: ICB984 medulloblastoma cells, drug combinations, stronger effect = higher value
# [4] = LFS_MB_1R medulloblastoma cell growth inhibition, synergistic combos for chromothripsis tumors, cisplatin or BGB combos (AID 1671452); conditions: LFS_MB_1R medulloblastoma cells, stronger effect = higher value;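 note: cells exposed for 96 hours before readout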
# [5] = HTB85 osteosarcoma cell growth inhibition, synergistic combos for chromothripsis tumors, BGB or cisplatin IC20 combos (AID 1671453); conditions: HTB85 osteosarcoma cells, drug combinations, stronger effect = higher value;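 note: cells exposed for 96 hours before readout; 0% = vehicle DMSO and 100% = high DMSO killing control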
# [6] = CRL2098 osteosarcoma cell growth inhibition, synergistic combos for chromothripsis tumors, BGB or cisplatin IC20 combos (AID 1671454); conditions: CRL2098 osteosarcoma cells, drug combinations, stronger effect = higher value;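 note: cells exposed for 96 h before readout; 0% = vehicle DMSO and 100% = killing by high DMSO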
# [7] = HD-MB03 medulloblastoma cell growth inhibition, synergistic combos for chromothripsis tumors, BGB or cisplatin IC20 combos (AID 1671455; in the data active = inhibition above about 83%;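 note: 0% = vehicle DMSO and 100% = high DMSO as cytotoxic control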); conditions: HD-MB03 medulloblastoma cells, stronger effect = higher value
# [8] = UWB1.289 ovarian carcinoma cell growth inhibition, synergistic combos for chromothripsis tumors, BGB or cisplatin combos (AID 1671456); conditions: UWB1.289 ovarian carcinoma cells, stronger effect = higher value;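 note: cells exposed to compound for four days; 0% = vehicle DMSO and 100% = killing by high DMSO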
# [9] = LFS_MB_2R medulloblastoma cell growth inhibition, synergistic combos for chromothripsis tumors, cisplatin combos (AID 1671457); conditions: LFS_MB_2R medulloblastoma cells, stronger effect = higher value;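 note: cells exposed to compound for four days before readout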
# [10] = MDA-MB-436 breast carcinoma cell growth inhibition, synergistic combos for chromothripsis tumors, BGB or cisplatin combos (AID 1671458; call rule not given here;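 note: cells exposed for 96 hours; 0% = vehicle DMSO and 100% = killing by high DMSO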); conditions: MDA-MB-436 breast carcinoma growth inhibition, drug combinations, stronger effect = higher value
# [11] = UWB1.289_BRCA1 ovarian cancer growth, cell-based, BGB or cisplatin combinations (AID 1671459); conditions: UWB1.289 BRCA1 ovarian carcinoma, drug combinations, stronger effect = higher value
# [12] = human astrocyte viability loss, single and combined drugs, cytotoxicity control for chromothriptic childhood tumor combination screen, cell-based, BGB or cisplatin IC20 combos (AID 1671460); conditions: Human astrocytes, drug combinations, stronger effect = higher value;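 note: cells exposed to compounds for 96 hours before viability readout; 0% = vehicle and 100% = killing control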
# [13] = growth inhibition of BT084 medulloblastoma cells, cell-based, ICGC_MB145, cisplatin and BGB IC40 combos (AID 1671461); conditions: drug combinations, stronger effect = higher value;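 note: cells exposed to drugs for 96 hours; 0% = vehicle DMSO and 100% = high DMSO full killing control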
# [14] = growth inhibition of RCMB18 medulloblastoma cells, cell-based, cisplatin and BGB IC40 combos (AID 1671462); conditions: stronger effect = higher value;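 note: cells exposed to compound for four days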
# [15] = growth inhibition of CRL1545 osteosarcoma cells, cell-based, cisplatin and BGB IC20 combos (AID 1671464); conditions: stronger effect = higher value;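 note: cells exposed to compound for 96 hours before readout; 0% = vehicle DMSO and 100% = high DMSO killing control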
# [16] = at 0.5 µM, stronger effect = higher value
# [17] = measured here: combination with BGB IC20, at 0.005 µM
# [18] = measured here: combination with BGB IC40, at 0.005 µM
# [19] = measured here: combination with BGB IC40, at 0.05 µM
# [20] = measured here: combination with cisplatin, at 0.5 µM, stronger effect = higher value
# [21] = measured here: combination with cisplatin, at 5 µM, stronger effect = higher value
# [22] = measured here: with BGB IC20 combination, at 0.5 µM
# [23] = measured here: with cisplatin IC20 combination, at 0.5 µM
# [24] = measured here: 5 uM single agent, at 5 µM
# [25] = measured here: combination with cisplatin, at 0.5 µM
# [26] = measured here: combination with cisplatin, at 5 µM
# [27] = measured here: with BGB IC20, at 0.5 µM
# [28] = measured here: with BGB IC20, at 5 µM
# [29] = measured here: with cisplatin IC20, at 0.5 µM
# [30] = measured here: with cisplatin IC20, at 5 µM
structure (smiles),measurement,setting,value
COc1cccc2c1C(=O)c1c(O)c3c(c(O)c1C2=O)CC(O)(C(C)=O)CC3OC1CC(N)C(O)C(C)O1 (stereo not drawn),inhibition,[1]; [16],-31.5% (inactive)
same,inhibition,[1]; [17],15.7%
same,inhibition,[1]; [18],-20.1%
same,inhibition,[1]; [19],0.2%
same,inhibition,[1]; [20],-39.6%
same,inhibition,[1]; [21],121%
same,inhibition,"[2]; BGB combo, at 5 µM",99.8%
same,inhibition,[2]; at 0.5 µM,99.4% (active)
same,inhibition,"[2]; cisplatin combo, at 5 µM",99.9%
same,inhibition,[2]; [22],98.9%
same,inhibition,[2]; [23],99.7%
same,inhibition,"[2]; single agent, at 5 µM",99.9%
same,inhibition,"[3]; BGB IC20 combo, at 0.005 µM",97.7%
same,inhibition,"[3]; BGB IC40 combo, at 0.005 µM",98%
same,inhibition,"[3]; BGB IC40 combo, at 0.05 µM",102%
same,inhibition,[3]; at 0.5 µM,-13% (inactive)
same,inhibition,"[3]; cisplatin combo, at 0.05 µM",102%
same,inhibition,"[3]; cisplatin combo, at 0.5 µM",-18.7%
same,inhibition,"[3]; cisplatin combo, at 5 µM",7.68%
same,inhibition,[3]; [24],8.05%
same,inhibition,[4]; at 0.5 µM,101% (active)
same,inhibition,[4]; [19],85%
same,inhibition,[4]; [25],101%
same,inhibition,[4]; [26],104%
same,inhibition,[5]; at 0.5 µM,99.2% (active)
same,inhibition,[5]; [27],98.8%
same,inhibition,[5]; [28],99.9%
same,inhibition,[5]; [29],99.3%
same,inhibition,[5]; [30],100%
same,inhibition,"[5]; single agent, at 5 µM",99.9%
same,inhibition,[6]; at 0.5 µM,99.4% (active)
same,inhibition,"[6]; measured here: combination with BGB at IC20, at 0.5 µM",98.9%
same,inhibition,"[6]; measured here: combination with cisplatin at IC20, at 0.5 µM",99.6%
same,inhibition,[7]; at 0.5 µM,97.2% (active)
same,inhibition,"[7]; measured here: combo with BGB at IC20, at 0.5 µM",95.8%
same,inhibition,"[7]; measured here: combo with cisplatin at IC20, at 0.5 µM",97.5%
same,inhibition,[8]; at 0.5 µM,72.4% (inactive)
same,inhibition,"[8]; measured here: inhibition with BGB combination, at 0.05 µM",38.4%
same,inhibition,"[8]; measured here: inhibition with cisplatin combination, at 0.05 µM",35.7%
same,inhibition,[9]; at 0.5 µM,86.9% (active)
same,inhibition,[9]; [25],95.6%
same,inhibition,[9]; [26],112%
same,inhibition,[10]; at 0.5 µM,87.4% (active)
same,inhibition,"[10]; measured here: BGB combination, at 0.5 µM",85.1%
same,inhibition,"[10]; measured here: BGB combination, at 5 µM",89.2%
same,inhibition,"[10]; measured here: cisplatin combination, at 0.5 µM",91.5%
same,inhibition,"[10]; measured here: cisplatin combination, at 5 µM",95.1%
same,inhibition,"[11]; BGB combination, concentration series, at 5 µM",104%
same,inhibition,[11]; at 0.5 µM,80.6% (active)
same,inhibition,"[11]; cisplatin combination, concentration series, at 5 µM",98.3%
same,inhibition,[12]; at 0.5 µM,93.3% (active)
same,inhibition,"[12]; measured here: combo with BGB IC20, at 0.5 µM",88.3%
same,inhibition,"[12]; measured here: combo with cisplatin IC20, at 0.5 µM",93.9%
same,inhibition,[13]; at 0.5 µM,40.4% (inactive)
same,inhibition,"[13]; cisplatin combination, at 0.5 µM",18.1%
same,inhibition,"[13]; cisplatin combination, at 5 µM",88%
same,inhibition,"[13]; measured here: BGB IC40 combination 0.05 uM, at 0.05 µM",-6.7%
same,inhibition,"[13]; single agent, at 5 µM",88.2%
same,inhibition,[14]; at 0.5 µM,79% (inactive)
same,inhibition,"[14]; cisplatin combo, at 5 µM",90.7%
same,inhibition,"[14]; measured here: BGB IC40 combination, at 0.05 µM",13.9%
same,inhibition,[14]; [25],77.7%
same,inhibition,"[14]; single agent, at 5 µM",94.7%
same,inhibition,[15]; at 0.5 µM,99.5% (active)
same,inhibition,[15]; [22],99.1%
same,inhibition,[15]; [23],99.7%
same,inhibition,"[15]; single agent, at 0.05 µM",98.4%
same,inhibition,"[15]; single agent, at 5 µM",100%
COc1nc(N)nc2c1ncn2[C@@H]1O[C@H](CO)[C@@H](O)[C@H]1O,inhibition,[1]; [16],4.72% (inactive)
same,inhibition,[1]; [17],15.5%
same,inhibition,[1]; [18],9.31%
same,inhibition,[1]; [19],-38.6%
same,inhibition,[1]; [20],58.9%
same,inhibition,[1]; [21],5.54%
same,inhibition,"[2]; BGB combo, at 5 µM",-39.7%
same,inhibition,[2]; at 0.5 µM,-10.9% (inactive)
same,inhibition,"[2]; cisplatin combo, at 5 µM",-30.3%
same,inhibition,[2]; [22],-0.293%
same,inhibition,[2]; [23],-13.5%
same,inhibition,"[2]; single agent, at 5 µM",-2.81%
same,inhibition,"[3]; BGB IC20 combo, at 0.005 µM",-28.6%
same,inhibition,"[3]; BGB IC40 combo, at 0.005 µM",-6.48%
same,inhibition,"[3]; BGB IC40 combo, at 0.05 µM",-21%
same,inhibition,[3]; at 0.5 µM,-21.1% (inactive)
same,inhibition,"[3]; cisplatin combo, at 0.05 µM",-25.3%
same,inhibition,"[3]; cisplatin combo, at 0.5 µM",-22.6%
same,inhibition,"[3]; cisplatin combo, at 5 µM",-28.5%
same,inhibition,[3]; [24],-19.6%
same,inhibition,[4]; at 0.5 µM,-13.7% (inactive)
same,inhibition,[4]; [19],-35.3%
same,inhibition,[4]; [25],-34.3%
same,inhibition,[4]; [26],-13.1%
same,inhibition,[5]; at 0.5 µM,-19.2% (inactive)
same,inhibition,[5]; [27],-19.6%
same,inhibition,[5]; [28],-25.8%
same,inhibition,[5]; [29],-42.1%
same,inhibition,[5]; [30],-37.2%
same,inhibition,"[5]; single agent, at 5 µM",-10.5%
